Measurements from the supplement of paper PMC8728848.
The sample as a whole holds a higher share of the strongest signals than the screen did.

Key:
Assay in all cases: glycan array binding signal (z-score within array); higher = stronger binding
Conditions in all cases: glycan notation: IUPAC condensed, linker removed
[1] = target: Fuc(a1-2)Gal(b1-3)GalNAc(b1-3)Gal
Summary of the method: (§1)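 Arrays were curated from the Consortium for Functional Glycomics database, 3228 in total, and kept only where the protein sequence was available. Binding is expressed as a within-array Z-score. This score was averaged across arrays of the same protein sequence at different concentrations or buffers and across linkers, and negative values can be read as non-binding.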

[2] = target: Fuc(a1-2)Gal(b1-3)GlcNAc(b1-3)[Fuc(a1-2)Gal(b1-3)GlcNAc(b1-6)]GalNAc
Summary of the method: as §1

[3] = target: Fuc(a1-2)Gal3S(b1-4)GlcNAc
Summary of the method: as §1

[4] = target: Fuc(a1-2)Gal6S(b1-3)GlcNAc
Summary of the method: as §1

[5] = target: Fuc(a1-2)Gal6S(b1-3)GlcNAc6S
Summary of the method: as §1

[6] = target: Fuc(a1-2)Gal6S(b1-4)Glc6S
Summary of the method: as §1

[7] = target: Fuc(a1-2)[Gal(a1-3)]Gal(b1-4)GlcNAc
Summary of the method: as §1

[8] = target: Fuc(a1-2)[Gal(a1-3)]Gal(b1-4)[Fuc(a1-3)]Glc
Summary of the method: as §1

[9] = target: Fuc(a1-2)[GalNAc(a1-3)]Gal(b1-4)GlcNAc(b1-3)Gal(b1-4)GlcNAc
Summary of the method: as §1

[10] = target: Fuc(a1-2)[GalNAc(a1-4)]Gal(b1-4)GlcNAc
Summary of the method: as §1

[11] = target: Fuc(a1-3)[Gal(b1-4)]GlcNAc6S
Summary of the method: as §1

[12] = target: Gal(a1-3)Gal(b1-4)GlcNAc
Summary of the method: as §1

[13] = target: Gal(b1-3)Gal(b1-4)GlcNAc
Summary of the method: as §1

[14] = target: Gal(b1-3)GalNAc(a1-3)[Fuc(a1-2)]Gal(b1-4)Glc
Summary of the method: as §1

[15] = target: Gal(b1-3)GlcNAc(b1-2)[Gal(b1-3)GlcNAc(b1-6)]Man(a1-6)[Gal(b1-3)GlcNAc(b1-2)Man(a1-3)]Man(b1-4)GlcNAc(b1-4)GlcNAc
Summary of the method: as §1

[16] = target: Gal(b1-3)GlcNAc(b1-3)Gal(b1-4)GlcNAc(b1-3)Gal(b1-4)GlcNAc(b1-2)[Gal(b1-3)GlcNAc(b1-3)Gal(b1-4)GlcNAc(b1-3)Gal(b1-4)GlcNAc(b1-6)]Man(a1-6)[Gal(b1-3)GlcNAc(b1-3)Gal(b1-4)GlcNAc(b1-3)Gal(b1-4)GlcNAc(b1-2)Man(a1-3)]Man(b1-4)GlcNAc(b1-4)[Fuc(a1-6)]GlcNAc
Summary of the method: as §1

[17] = target: Gal(b1-3)GlcNAc(b1-3)GalNAc
Summary of the method: as §1

[18] = target: Gal(b1-4)GlcNAc
Summary of the method: as §1

[19] = target: Gal(b1-4)GlcNAc(b1-3)Gal(b1-4)GlcNAc
Summary of the method: as §1

[20] = target: Gal(b1-4)GlcNAc(b1-3)Gal(b1-4)GlcNAc(b1-3)Gal(b1-4)GlcNAc
Summary of the method: as §1

[21] = target: Gal(b1-4)GlcNAc(b1-3)[Gal(b1-4)GlcNAc(b1-6)]Gal(b1-4)GlcNAc
Summary of the method: as §1

[22] = target: Gal6S(b1-3)GlcNAc
Summary of the method: as §1

[23] = target: Gal6S(b1-3)GlcNAc6S
Summary of the method: as §1

[24] = target: Gal6S(b1-4)Glc
Summary of the method: as §1

[25] = target: Gal6S(b1-4)Glc6S
Summary of the method: as §1

[26] = target: Gal6S(b1-4)GlcNAc
Summary of the method: as §1

[27] = target: Gal6S(b1-4)GlcNAc6S
Summary of the method: as §1

[28] = target: GalNAc(b1-3)Gal
Summary of the method: as §1

[29] = target: GalNAc3S(b1-4)[Fuc(a1-3)]GlcNAc
Summary of the method: as §1

[30] = target: GalNAc6S(b1-4)GlcNAc
Summary of the method: as §1

[31] = target: GlcNAc(b1-2)[GlcNAc(b1-4)]Man(a1-3)[GlcNAc(b1-4)][GlcNAc(b1-2)Man(a1-6)]Man(b1-4)GlcNAc(b1-4)GlcNAc
Summary of the method: as §1

[32] = target: GlcNAc(b1-3)Gal(b1-4)Glc
Summary of the method: as §1

[33] = target: Kdn(a2-3)Gal(b1-4)GlcNAc
Summary of the method: as §1

[34] = target: Man(a1-3)[Man(a1-6)]Man(a1-6)[Man(a1-3)]Man(b1-4)GlcNAc(b1-4)GlcNAc
Summary of the method: as §1

[35] = target: Neu5Ac(a2-3)Gal(b1-4)GlcNAc
Summary of the method: as §1

[36] = target: Neu5Ac(a2-6)Gal(b1-4)Glc
Summary of the method: as §1

[37] = target: Neu5Ac(a2-6)Gal(b1-4)GlcNAc(b1-2)Man(a1-3)[Neu5Ac(a2-3)Gal(b1-4)GlcNAc(b1-2)Man(a1-6)]Man(b1-4)GlcNAc(b1-4)GlcNAc
Summary of the method: as §1

[38] = target: Neu5Ac(a2-6)Gal(b1-4)GlcNAc(b1-2)Man(a1-6)Man(b1-4)GlcNAc(b1-4)GlcNAc
Summary of the method: as §1

[39] = target: Neu5Ac(a2-6)Gal(b1-4)GlcNAc(b1-6)GalNAc
Summary of the method: as §1

[40] = target: Neu5Ac(a2-8)Neu5Ac(a2-3)Gal(b1-3)GalNAc(b1-4)[Neu5Ac(a2-3)]Gal(b1-4)Glc
Summary of the method: as §1

[41] = target: Neu5Ac(a2-8)Neu5Ac(a2-3)Gal(b1-3)GalNAc(b1-4)[Neu5Ac(a2-8)Neu5Ac(a2-3)]Gal(b1-4)Glc
Summary of the method: as §1

[42] = target: Neu5Ac(a2-8)Neu5Ac(a2-3)[GalNAc(b1-4)]Gal(b1-4)Glc
Summary of the method: as §1

[43] = target: Neu5Gc(a2-3)Gal(b1-4)GlcNAc
Summary of the method: as §1

[44] = target: Neu5Gc(a2-3)Gal(b1-4)GlcNAc(b1-3)Gal(b1-4)GlcNAc(b1-2)Man(a1-3)[Neu5Gc(a2-3)Gal(b1-4)GlcNAc(b1-3)Gal(b1-4)GlcNAc(b1-2)Man(a1-6)]Man(b1-4)GlcNAc(b1-4)GlcNAc
Summary of the method: as §1

[45] = target: Neu5Gc(a2-3)Gal(b1-4)[Fuc(a1-3)]GlcNAc
Summary of the method: as §1

B1: PX14343B-bfa-546-20-546 (Bacteroides fragilis) (protein)
chain: CDLERYPLTDLSEETFWNSESNAELALTSLYRGSLTDGVEYNPSDWWSYHGMIMMEHLSDNAFDRRGENNPFFKISSGNLTADNAFIKRYWETSYKRIGYCNRFLVGIQNSSESEKKTRMIAEARFLRATQYFYLASYFKNVPLVENVLTGEEANNVTKTSQADILKWCVTEFTAAAADLPRFSAIPAGEAGRACKQAALAFLGRTCMLQKDWKSGAKAFHDIMELGDNAINANYQELFYPSTGTSNKENIFYIQYLENYLGTGLPQHALSAKDGGWSLVNPAADLYESYEFKDGTPFSYDDPRYDPSNLGKDRDPRLDYTIYYNGAIFMGTEYKMSPDYSAAKKEKLDYTSEASRTGFMMRKYFEESTPINDVQSANGLTPVIRYAEVLLGYLECLVEDNQTITQGILDETINAVRGRASVNMPPVTEVTPAKLREIVRHERRIELAMEGIRYWDIMRWGIAHEVLSQKIWGAPYPGSTQYATTTKEVDPTGNYRWYVGKRAFRNPTDYTWPIPQSEQNINPNLRD
- glycan array binding signal (z-score) [1]: -0.117
- glycan array binding signal (z-score) [2]: -0.126
- glycan array binding signal (z-score) [3]: 4.47
- glycan array binding signal (z-score) [4]: 2.42
- glycan array binding signal (z-score) [5]: 6.35
- glycan array binding signal (z-score) [6]: 0.709
- glycan array binding signal (z-score) [7]: -0.126
- glycan array binding signal (z-score) [8]: -0.124
- glycan array binding signal (z-score) [9]: -0.126
- glycan array binding signal (z-score) [10]: -0.115
- glycan array binding signal (z-score) [11]: -0.129
- glycan array binding signal (z-score) [12]: -0.122
- glycan array binding signal (z-score) [13]: -0.113
- glycan array binding signal (z-score) [14]: -0.122
- glycan array binding signal (z-score) [15]: -0.117
- glycan array binding signal (z-score) [16]: -0.113
- glycan array binding signal (z-score) [17]: -0.12
- glycan array binding signal (z-score) [18]: -0.128
- glycan array binding signal (z-score) [19]: -0.132
- glycan array binding signal (z-score) [20]: -0.113
- glycan array binding signal (z-score) [21]: -0.123
- glycan array binding signal (z-score) [22]: 9.99
- glycan array binding signal (z-score) [23]: 6.09
- glycan array binding signal (z-score) [24]: 1.73
- glycan array binding signal (z-score) [25]: 3.07
- glycan array binding signal (z-score) [26]: 9.6
- glycan array binding signal (z-score) [27]: 13.3
- glycan array binding signal (z-score) [28]: -0.123
- glycan array binding signal (z-score) [29]: -0.136
- glycan array binding signal (z-score) [30]: 10.1
- glycan array binding signal (z-score) [31]: -0.124
- glycan array binding signal (z-score) [32]: -0.13
- glycan array binding signal (z-score) [33]: -0.123
- glycan array binding signal (z-score) [34]: -0.104
- glycan array binding signal (z-score) [35]: -0.121
- glycan array binding signal (z-score) [36]: -0.122
- glycan array binding signal (z-score) [37]: -0.127
- glycan array binding signal (z-score) [38]: -0.119
- glycan array binding signal (z-score) [39]: -0.123
- glycan array binding signal (z-score) [40]: -0.129
- glycan array binding signal (z-score) [41]: -0.12
- glycan array binding signal (z-score) [42]: -0.131
- glycan array binding signal (z-score) [43]: -0.122
- glycan array binding signal (z-score) [44]: -0.129
- glycan array binding signal (z-score) [45]: -0.113
